Experimental findings from PubChem BioAssay are described below.

The nature of assay [1]: compounds binding Alexa647 anti-His antibody – biochemical, small-molecule microarray, 635 nm fluorescence, artefact control for SMM control protein annotation, primary screen (AID 1128).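 Also: score merges feature fluorescence with signal-to-noise for each printed compound spot.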 Particulars: higher = more signal.
Assay [2] deals with Human papillomavirus type 1a E7 protein (residues 1-88). The assay can be described thus: HPV1a E7 small-molecule binders, primary screen, biochemical, small-molecule microarray, residues 1-88, 635 nm (AID 1129). As to conditions: small-molecule microarray binding, fluorescence 635 nm; higher = more signal.
Assay [3] addresses Focal adhesion kinase 1 (Homo sapiens) (UniProt Q05397). The experiment in a line: PTK2 protein binding on printed compound slides – biochemical, small-molecule microarray, 635/667 nm fluorescence, BSA, DTT, primary screen (AID 1130).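 Also: composite of spot emission at 667 nm and signal to noise over triplicate slides.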 Particulars: 635 nm fluorescence, higher = more signal.
Assay [4] deals with Fibrinogen (Alexa647-labelled). The experiment in a line: Alexa647-fibrinogen binding to printed small molecules – biochemical, small-molecule microarray, 635/667 nm fluorescence, artefact control for SMM control-protein annotation, profiling panel (AID 1131).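 Also: z-score merges 667 nm fluorescence with per-spot signal-to-noise over triplicate slides.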 Particulars: fibrinogen-A647 binding fluorescence, higher = more signal.
In assay [5] the target is Follistatin (Homo sapiens) (UniProt P19883). The experiment in a line: FST protein binding to printed compounds – biochemical, small-molecule microarray, 635/667 nm fluorescence, primary screen (AID 1132). Particulars: 635 nm fluorescence, higher = more signal.
Sequence of Follistatin (Homo sapiens) (P19883 whole entry, looked up): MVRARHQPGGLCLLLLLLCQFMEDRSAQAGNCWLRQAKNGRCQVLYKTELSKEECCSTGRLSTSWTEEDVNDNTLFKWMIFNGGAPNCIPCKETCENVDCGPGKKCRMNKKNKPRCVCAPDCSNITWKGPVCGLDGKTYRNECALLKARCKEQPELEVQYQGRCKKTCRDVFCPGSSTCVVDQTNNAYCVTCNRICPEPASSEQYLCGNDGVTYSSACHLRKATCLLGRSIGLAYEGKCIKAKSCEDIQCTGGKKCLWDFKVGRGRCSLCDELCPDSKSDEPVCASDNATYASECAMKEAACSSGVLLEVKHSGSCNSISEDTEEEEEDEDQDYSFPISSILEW
Assay [6] has as its target Fibroblast growth factor 2 (Homo sapiens) (UniProt P09038). The experiment in a line: basic fibroblast growth factor binding to printed compounds – biochemical, small-molecule microarray, 635/667 nm fluorescence, primary screen (AID 1133). Particulars: FGF2, fluorescence 635/667, higher = more signal.
The nature of assay [7]: JC-1 mitochondrial potential readout, lung cancer cells – cell-based, A549, JC-1 fluorescence, basal, 24 h, 100 nL, profiling panel (AID 1138).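 Also: A549 lung adenocarcinoma cells under basal conditions with no added stimulus; test concentration not given here.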 As to conditions: higher = more signal.
The test system of the next assay is Lefty1. The assay can be described thus: Lefty1 protein binding to printed compounds – biochemical, small-molecule microarray, 635/667 nm fluorescence, primary screen (AID 1139). Particulars: fluorescence 635/667, higher = more signal.
The test system of assay [8] is wheat germ agglutinin (Triticum aestivum), Alexa647-labelled. The experiment in a line: Alexa647-WGA lectin binding to printed small molecules – biochemical, small-molecule microarray, 635/667 nm fluorescence, artefact control for SMM control-protein annotation, profiling panel (AID 1140).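 Also: score merges 667 nm feature emission with signal to noise over triplicate slides.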 Particulars: WGA-A647 binding, 635 nm fluorescence, higher = more signal.
The target of assay [9] is Luciferin 4-monooxygenase (Photinus pyralis) (UniProt P08659). The assay can be described thus: inhibition of purified Photinus pyralis luciferase – biochemical, luminescence, purified enzyme, 2006 set, primary screen (AID 1141).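 Also: cell-free assay with purified firefly luciferase at 100 ng per well in PBS; test concentration not given here.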 Particulars: purified firefly luciferase, SteadyGlo luminescence, 30 min; higher = more signal, called active from +8 up or from −8 down.
Sequence of Luciferin 4-monooxygenase (Photinus pyralis) (P08659 whole entry, looked up): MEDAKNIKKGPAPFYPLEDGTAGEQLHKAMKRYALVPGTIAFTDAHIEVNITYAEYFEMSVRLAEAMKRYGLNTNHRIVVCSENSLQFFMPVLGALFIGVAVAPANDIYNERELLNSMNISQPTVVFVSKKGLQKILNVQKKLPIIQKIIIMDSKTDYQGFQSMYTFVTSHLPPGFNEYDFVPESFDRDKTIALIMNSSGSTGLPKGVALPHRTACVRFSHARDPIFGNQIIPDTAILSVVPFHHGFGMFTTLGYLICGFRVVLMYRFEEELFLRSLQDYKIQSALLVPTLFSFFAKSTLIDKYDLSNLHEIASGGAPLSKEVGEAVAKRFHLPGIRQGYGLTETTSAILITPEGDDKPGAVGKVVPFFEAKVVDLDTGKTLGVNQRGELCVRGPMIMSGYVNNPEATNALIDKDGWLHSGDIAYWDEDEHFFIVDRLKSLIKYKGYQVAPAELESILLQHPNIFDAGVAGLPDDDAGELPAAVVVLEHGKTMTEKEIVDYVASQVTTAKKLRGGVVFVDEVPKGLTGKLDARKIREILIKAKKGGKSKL
Assay [10] has as its system Wnt5a (protein binding on small-molecule microarray). The experiment in a line: small molecules binding Wnt5a protein – biophysical, small-molecule microarray, 635/667 nm fluorescence, primary screen (AID 1142).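 Also: fluorescence read at 667 nm with signal to noise per printed feature.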 As to conditions: 635 nm fluorescence, higher = more signal.
Assay [11] is described as follows: ATP-based viability of Huh7 replicon cells – cell-based, CellTiter-Glo luminescence, basal, 48 h, cytotoxicity control for HCV replication inhibitor project, primary screen (AID 1143).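 Also: Huh7 hepatoma cells carrying a hepatitis C replication reporter with no stimulus; test concentration not given here.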 Particulars: higher = more signal, called active from +8 up or from −8 down.
Assay [12] in a line: Pseudomonas biofilm growth suppression – PAO1 strain, BacTiter-Glo luminescence, LB-PBS, primary screen (AID 1144). As to conditions: P. aeruginosa PAO1 biofilm, 12 h, higher = more signal.
Assay [13] in a line: basal CRE-LacZ reporter activity in PC12 – cell-based, unstimulated, primary screen (AID 1145). Particulars: no forskolin, luminescence, 4.5 h, higher = more signal, called active from +8 up or from −8 down.
Assay [14] in a line: forskolin-driven CRE-LacZ activity in PC12 – cell-based, CRE-LacZ reporter, forskolin-stimulated, primary screen (AID 1146).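 Also: PC12 cells with 6xCRE LacZ reporter stimulated by forskolin 10 µM; beta-galactosidase reporter signal reflecting CREB driven transcription.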 As to conditions: luminescence, 4.5 h, higher = more signal, called active from +8 up or from −8 down.
Assay [15] addresses Streptavidin (Streptomyces avidinii) (UniProt P22629). The assay can be described thus: compounds binding control protein streptavidin – biophysical, small-molecule microarray, 635/667 nm fluorescence, artefact control for SMM compound annotation, primary screen (AID 1147).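 Also: signal reflects streptavidin binding to arrayed compounds as a control protein.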 Particulars: higher = more signal.
The nature of assay [16]: probe aInhba binding on compound microarray – biochemical, small-molecule microarray, 635/667 nm fluorescence, primary screen (AID 1148).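 Also: score merges 667nm spot fluorescence with signal-to-noise for antibody binding to printed compounds.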 Particulars: higher = more signal.
Assay [17] has as its target Torsin-1A (Homo sapiens) (UniProt O14656). The assay can be described thus: TOR1A wild-type binding on microarray – cell lysate, small-molecule microarray, lysate, 635/667 nm, primary screen (AID 1149). Particulars: COS7 hTOR1A-WT lysate, 635 nm fluorescence, higher = more signal.
Assay [18] has the same target. The assay can be described thus: torsin A mutant lysate binding on microarrays – cell lysate, small-molecule microarray, COS7 lysate, 635/667 nm fluorescence, primary screen (AID 1150).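 Also: score pools 667 nm emission and signal to noise measuring lysate protein binding.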 Particulars: COS7 hTOR1A mutant lysate, 635 nm fluorescence, higher = more signal.
The subject of assay [19] is Sonic hedgehog protein (Shh). The assay can be described thus: Sonic hedgehog microarray binding compounds – biochemical, small-molecule microarray, 635/667 nm fluorescence, primary screen (AID 1151).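 Also: Shh protein binding to compounds spotted on small-molecule microarray slides; score combines spot fluorescence intensity with signal-to-noise across triplicate slides.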 Particulars: 635 nm fluorescence, higher = more signal.

The source made the active and inactive calls. Unless noted, no rule for the calls is given here.

Sequence of Fibroblast growth factor 2 (Homo sapiens) (P09038 whole entry, looked up): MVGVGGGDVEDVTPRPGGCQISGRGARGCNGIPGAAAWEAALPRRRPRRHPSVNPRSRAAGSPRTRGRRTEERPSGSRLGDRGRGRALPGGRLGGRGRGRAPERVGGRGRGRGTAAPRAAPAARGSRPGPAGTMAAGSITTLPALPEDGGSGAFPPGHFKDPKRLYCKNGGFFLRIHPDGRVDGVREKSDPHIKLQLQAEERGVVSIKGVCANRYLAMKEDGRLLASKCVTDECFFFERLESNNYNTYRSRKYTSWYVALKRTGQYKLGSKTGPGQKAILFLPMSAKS
Sequence of Streptavidin (Streptomyces avidinii) (P22629 whole entry, looked up): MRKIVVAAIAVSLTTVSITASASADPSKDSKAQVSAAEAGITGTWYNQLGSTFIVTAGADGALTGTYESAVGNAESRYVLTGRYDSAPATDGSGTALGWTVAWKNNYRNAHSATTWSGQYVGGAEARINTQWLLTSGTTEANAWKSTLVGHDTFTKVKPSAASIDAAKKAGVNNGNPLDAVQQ
Sequence of Torsin-1A (Homo sapiens) (O14656 whole entry, looked up): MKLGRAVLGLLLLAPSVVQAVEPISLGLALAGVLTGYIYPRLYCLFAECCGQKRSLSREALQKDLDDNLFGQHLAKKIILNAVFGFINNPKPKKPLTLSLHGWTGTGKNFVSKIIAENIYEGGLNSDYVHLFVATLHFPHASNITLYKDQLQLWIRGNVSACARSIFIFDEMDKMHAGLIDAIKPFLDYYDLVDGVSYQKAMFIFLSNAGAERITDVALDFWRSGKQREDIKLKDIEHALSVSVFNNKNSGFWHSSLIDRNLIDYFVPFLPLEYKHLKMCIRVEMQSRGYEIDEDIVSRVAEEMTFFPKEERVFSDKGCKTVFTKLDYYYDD
Sequence of Focal adhesion kinase 1 (Homo sapiens) (Q05397 whole entry, looked up): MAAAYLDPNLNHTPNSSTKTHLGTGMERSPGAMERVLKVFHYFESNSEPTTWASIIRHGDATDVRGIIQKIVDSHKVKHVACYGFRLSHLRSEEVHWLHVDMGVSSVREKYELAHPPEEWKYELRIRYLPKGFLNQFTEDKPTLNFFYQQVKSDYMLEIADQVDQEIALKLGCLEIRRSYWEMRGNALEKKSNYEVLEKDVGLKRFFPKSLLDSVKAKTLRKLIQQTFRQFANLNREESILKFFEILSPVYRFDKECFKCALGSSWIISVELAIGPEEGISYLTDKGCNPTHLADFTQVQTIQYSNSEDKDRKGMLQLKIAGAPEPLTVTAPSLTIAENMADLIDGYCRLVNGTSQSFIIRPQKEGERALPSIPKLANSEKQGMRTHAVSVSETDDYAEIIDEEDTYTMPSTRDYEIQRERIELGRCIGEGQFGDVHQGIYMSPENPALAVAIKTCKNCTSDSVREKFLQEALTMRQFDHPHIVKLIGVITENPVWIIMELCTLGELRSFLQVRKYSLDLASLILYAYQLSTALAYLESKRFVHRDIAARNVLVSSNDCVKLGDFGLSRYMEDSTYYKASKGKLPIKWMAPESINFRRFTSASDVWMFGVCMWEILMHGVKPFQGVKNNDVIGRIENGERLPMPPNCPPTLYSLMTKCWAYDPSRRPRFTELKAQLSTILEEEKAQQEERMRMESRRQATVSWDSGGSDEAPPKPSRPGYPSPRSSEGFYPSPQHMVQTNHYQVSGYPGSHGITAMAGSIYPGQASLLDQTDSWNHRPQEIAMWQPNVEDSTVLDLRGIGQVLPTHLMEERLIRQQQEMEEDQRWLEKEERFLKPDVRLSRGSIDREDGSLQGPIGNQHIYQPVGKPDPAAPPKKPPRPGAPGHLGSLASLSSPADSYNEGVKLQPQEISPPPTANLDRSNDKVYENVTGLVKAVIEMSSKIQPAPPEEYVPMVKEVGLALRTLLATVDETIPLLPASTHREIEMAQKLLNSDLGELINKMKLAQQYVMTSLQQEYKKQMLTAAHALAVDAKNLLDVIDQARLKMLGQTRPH

For the compound `CO[C@H]1O[C@H](CO)[C@@H](OC(=O)Nc2cccc(F)c2)[C@H](OC(=O)Nc2ccccc2-c2ccccc2)[C@H]1OC(=O)Nc1ccccc1-c1ccccc1`, the composite z-score worked out at 2.69 in assay [1]; 1.28 in [2]; 0.55 in assay [3]; 0.986 in [4]; 1.32 in assay [5]; 1.5 in [6]. In addition, the composite z-score worked out at 1.14 in the assay on Lefty1; 0.474 in assay [8]; 0.828 in assay [10]; 0.379 in [15]; 0.208 in [16]; 0.937 in the assay with Torsin-1A (Homo sapiens) [17]. Also, the composite z-score with Torsin-1A (Homo sapiens) [18] turned out to be 0.663; in assay [19], 1.23. The z-score in [7] is -0.498; in assay [9] it was 0.372 (inactive); in assay [11], -5.99 (inactive); in [12], 0.0177 (inactive); in assay [13], 0.951 (inactive); in [14], -0.986 (inactive).

For `COCC(=C=CC[C@H](O)c1cccc(OCCO)c1)C[C@H](O)COCc1ccccc1`, the composite z-score in assay [1] was 1.09; in [2] it was 1.11; in [3], 1.24; in assay [4], -0.749; in assay [5], 1.21; in assay [6], 1.23. The composite z-score in the assay with Lefty1 was 0.88; in assay [8], -0.41; in [10] it was 0.191; in assay [15] it was -0.599; in assay [16], 0.264; with Torsin-1A (Homo sapiens) [17] it was 2.41. Further, the composite z-score is 1.31 in the assay with Torsin-1A (Homo sapiens) [18] and 1.28 in assay [19]. Further, the z-score in assay [7] is -0.177; in assay [9], -0.496 (inactive); in assay [11] it was -0.33 (inactive); in assay [12], -0.218 (inactive); in assay [13], 5.03 (inactive); in assay [14], 1.74 (inactive).

Consider `COCCOC(=O)N1C(=O)[C@@]2(c3ccccc31)[C@H](c1ccccc1OCCO)N1[C@H](c3ccccc3)[C@H](c3ccccc3)OC(=O)[C@H]1[C@@H]2C(N)=O`, for which the composite z-score in assay [1] worked out at 1.93; in assay [2], 1.18; in assay [3] it was 0.502; in assay [4] it was 0.955; in assay [5] it was 1.4; in assay [6], 1.57. Also, the composite z-score in the assay on Lefty1 is 1.01; in assay [8] it was 0.64; in [10] it was 0.408; in [15], 1.25; in assay [16], 0.296; with Torsin-1A (Homo sapiens) [17], -0.401. In addition, the composite z-score with Torsin-1A (Homo sapiens) [18] was found to be 1.07; in assay [19], 1.48. The z-score in assay [7] is -0.206; in assay [9] it was 0.0559 (inactive); in [11] it was -4.2 (inactive); in [12] it was -0.0116 (inactive); in assay [13], 0.272 (inactive); in [14], 1.86 (inactive).

Take `CN1C(=O)C2C(C1=O)C1C=C(CCCO)C2C(c2cccs2)N1Cc1cc2c(cc1Br)OCO2` (stereo not given): the composite z-score turned out to be 1.12 in assay [1]; 1.22 in assay [2]; 1.07 in [3]; 1.04 in [4]; 1.35 in [5]; 0.502 in assay [6]. The composite z-score was found to be 0.265 with Lefty1; 1.17 in assay [8]; 0.418 in assay [10]; 2.27 in [15]; 0.233 in [16]; 1.5 in the assay with Torsin-1A (Homo sapiens) [17]. Besides, the composite z-score was found to be 1.95 in the assay with Torsin-1A (Homo sapiens) [18] and 0.162 in [19]. The z-score was 0.903 in assay [7]; -1.48 (inactive) in [9]; -1.8 (inactive) in assay [11]; 0.482 (inactive) in assay [12]; -0.374 (inactive) in assay [13]; -0.101 (inactive) in assay [14].

With `O=C1C2C=CC(C(O)c3cccc(O)c3)N(Nc3ccccc3)C2C(=O)N1c1ccccc1` (stereo not given), the composite z-score in assay [1] is 0.811; in assay [2] it was 0.452; in [3], 0.0964; in [4] it was 0.881; in assay [5], 0.323; in [6] it was -0.202. The composite z-score was -0.199 in the assay on Lefty1; 0.0207 in assay [8]; -0.105 in [10]; 0.318 in assay [15]; -0.0645 in assay [16]; -0.338 with Torsin-1A (Homo sapiens) [17]. For the same compound, the composite z-score in the assay with Torsin-1A (Homo sapiens) [18] was -0.283; in [19], -0.461. In addition, the z-score is -0.319 in [7]; 0.509 (inactive) in assay [9]; -2.93 (inactive) in [11]; -1.06 (inactive) in assay [12]; -0.14 (inactive) in assay [13]; 1.37 (inactive) in assay [14].

As to `CCOC(=O)C1=C[C@@H](C(C)(C)C)N(S(=O)(=O)c2ccc(C)cc2)[C@H]1c1ccccc1`, the composite z-score was 0.761 in [1]; 1.16 in assay [2]; 0.329 in [3]; 0.706 in assay [4]; 1.11 in [5]; 0.136 in [6]. Also, the composite z-score in the assay on Lefty1 was determined as 0.523; in assay [8] it was 1.09; in assay [10], 0.251; in assay [15] it was 1.29; in assay [16] it was 0.27; with Torsin-1A (Homo sapiens) [17], 0.0214. Also, the composite z-score with Torsin-1A (Homo sapiens) [18] was 0.611; in assay [19], 0.871. The z-score was 2.21 in [7]; 0.756 (inactive) in assay [9]; -4.44 (inactive) in [11]; 1.43 (inactive) in assay [12]; 0.696 (inactive) in [13]; -0.276 (inactive) in assay [14].
